Experimental data from publication PMC4336329 (PLoS ONE, 2015).
The campaign covered roughly 310,000 compounds. About 14,000 (4.5%) showed an effect of 50% or more. Effects have a minus sign here. Shown is part of a subset that was picked to be rich in strong results.

Target: human ether-à-go-go-related gene (hERG) potassium channel (human, UniProt Q12809)
Experiment: primary screen, population patch clamp on CHO cells stably expressing hERG; higher = less effect of the substance
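Also: peak tail current of the secondary pulse compared with the same well before compound.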

human ether-à-go-go-related gene (hERG) potassium channel, sequence (Q12809 whole entry, looked up): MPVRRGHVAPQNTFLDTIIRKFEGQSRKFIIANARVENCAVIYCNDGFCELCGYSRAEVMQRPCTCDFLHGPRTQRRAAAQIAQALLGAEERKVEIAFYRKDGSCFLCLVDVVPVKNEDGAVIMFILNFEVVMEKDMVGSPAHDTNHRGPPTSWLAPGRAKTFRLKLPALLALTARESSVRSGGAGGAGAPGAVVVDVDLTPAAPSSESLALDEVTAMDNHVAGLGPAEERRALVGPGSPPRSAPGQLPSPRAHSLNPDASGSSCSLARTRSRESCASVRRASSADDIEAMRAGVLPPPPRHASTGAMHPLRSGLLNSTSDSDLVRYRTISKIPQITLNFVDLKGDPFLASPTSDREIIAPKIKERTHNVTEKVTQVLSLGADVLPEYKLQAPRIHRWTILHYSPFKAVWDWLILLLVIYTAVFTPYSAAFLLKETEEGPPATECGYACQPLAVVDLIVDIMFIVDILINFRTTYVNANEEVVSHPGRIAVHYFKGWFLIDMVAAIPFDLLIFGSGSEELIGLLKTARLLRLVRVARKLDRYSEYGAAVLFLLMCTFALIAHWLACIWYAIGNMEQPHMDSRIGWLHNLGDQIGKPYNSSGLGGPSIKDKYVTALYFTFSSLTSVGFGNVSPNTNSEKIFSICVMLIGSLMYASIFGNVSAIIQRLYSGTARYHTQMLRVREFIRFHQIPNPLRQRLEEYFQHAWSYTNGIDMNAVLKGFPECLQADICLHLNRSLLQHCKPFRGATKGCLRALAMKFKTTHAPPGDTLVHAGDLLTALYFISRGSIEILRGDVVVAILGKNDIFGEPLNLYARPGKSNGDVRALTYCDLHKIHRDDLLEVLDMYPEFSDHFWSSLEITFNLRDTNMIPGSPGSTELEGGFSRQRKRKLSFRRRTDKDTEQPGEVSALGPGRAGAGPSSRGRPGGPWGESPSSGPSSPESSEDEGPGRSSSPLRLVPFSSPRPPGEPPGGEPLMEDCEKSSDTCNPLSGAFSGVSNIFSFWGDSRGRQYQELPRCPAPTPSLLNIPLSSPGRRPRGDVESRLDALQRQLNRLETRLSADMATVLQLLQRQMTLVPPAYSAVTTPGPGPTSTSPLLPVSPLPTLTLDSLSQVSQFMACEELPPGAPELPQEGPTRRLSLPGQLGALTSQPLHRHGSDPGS

Row | SMILES | hERG current change (%, negative = inhibition) at 10uM [%]
1 | CC1=C(C(=O)OCC2CCCO2)C(c2ccccc2Cl)NC(=O)N1 (centres unmarked) | 14.1
2 | Cc1cc(C)cc(NC(=O)CN2CCc3ccccc3C2)c1 | -10.2
3 | O=C(COC(=O)c1nsc(Cl)c1Cl)NC1CCCCC1 | 17.1
4 | CC1CCN(C(=O)c2cc3c(=O)n4ccccc4nc3s2)CC1 | 18.7
5 | CCN1CCN(CCC(=O)Nc2ccc(C)cc2)CC1.Cl | -8.34
6 | COc1ccccc1CC(=O)N1CCN(c2ccc(F)cc2)CC1 | -11.1
7 | O=C(Cn1c[n+](CC(=O)c2ccc([N+](=O)[O-])cc2)cn1)c1ccc([N+](=O)[O-])cc1.[Br-] | 21.3
8 | Cl.NS(=O)(=O)c1ccc(CCNCc2cc(Br)ccc2OCc2ccccc2F)cc1 | -75.9
9 | CCc1nc2cc([N+](=O)[O-])c([N+](=O)[O-])cc2[nH]1 | -14.5
10 | COc1cccc(C(c2sc3ncnn3c2O)N2CC(C)OC(C)C2)c1 (centres unmarked) | 0.441
11 | Cc1ccc2c(c1)C1CN(C)CCC1N2C(=O)Nc1cccc(C(F)(F)F)c1 (centres unmarked) | -52.4
12 | CN(C)C(C)(C)C#CC(O)(c1ccccc1)c1ccccc1 | -26.6
13 | Cl.O=C(CNCC1CCCCC1)Nc1ccc(OC(F)(F)F)cc1 | -62.4
14 | O=C(NCC1CCCN(Cc2ccc3nonc3c2)C1)c1cccc(C(F)(F)F)c1 (centres unmarked) | -61.5
15 | CCCNC(=O)/C(C#N)=C1\N=C(NC(=O)c2ccco2)c2ccccc21 | -44.6
16 | Cc1ccc(CNC(=O)C2CCCN(c3cnccn3)C2)cc1 (centres unmarked) | -40
17 | CCN(CC(=O)Nc1ccc(NC(C)=O)cc1)C(=O)C1CCCN(C(=O)c2ccc(Cl)cc2)C1 (centres unmarked) | -3.75
18 | Cc1cc(C)cc(NC(=O)C(OC(=O)Cn2cnc3c2c(=O)n(C)c(=O)n3C)c2ccccc2)c1 (centres unmarked) | -69.7
19 | O=C(Nc1ncccc1O)c1ccc(Cl)c(S(=O)(=O)N2CCCCCC2)c1 | -61
20 | Cc1ccc(CN(CC(=O)NCC2CCCO2)S(=O)(=O)c2ccc(C)cc2)cc1 (centres unmarked) | -1.71
21 | CCCCN(C)CCNC(=O)c1ccc(Cn2c(=S)[nH]c3ccc(Br)cc3c2=O)cc1 | -41
22 | Cc1c(C(=O)Nc2ccc3oc(-c4cccnc4)nc3c2)oc2ccccc12 | -16.8
23 | CC(C)(CO)Nc1nc(N2CCCC2)nc(N2CCCC2)n1 | -13.8
24 | CCOC(=O)c1c(CN2CCN(c3ccccc3)CC2)oc2cc(Br)c(O)cc12.Cl | 14.3
25 | O=C1CSC(c2cn(-c3ccccc3)nc2-c2cc3ccccc3oc2=O)N1Cc1ccccc1 (centres unmarked) | 5.85
26 | O=C(Nc1ccc(F)cc1F)C1CCN(S(=O)(=O)c2cccnc2)CC1 | -1.85
27 | Cc1ccc(N(Cc2ccccc2)C(=O)c2cc(S(=O)(=O)N3CCOCC3)ccc2N2CCCC2)cc1 | 5.59

Row | SMILES | hERG current change (%, negative = inhibition) at 10uM [%]
28 | Cc1cc(NCCCN(C)C)n2c(nc3ccccc32)c1C#N | -1.49
29 | N#CCSc1nnc(C2CCCCC2)n1Cc1ccccc1 | -11.6
30 | Cc1oc(-c2ccc(Cl)cc2)nc1CS(=O)CC(=O)NCCCN1CCN(Cc2ccccc2)CC1 (centres unmarked) | -62.1
31 | COc1ccc(CSCCc2n[nH]c(=S)n2-c2ccccc2)cc1C | 0.99
32 | COc1ccc(-c2csc(N(Cc3ccco3)C(=O)c3cccs3)n2)cc1 | -3.17
33 | Cc1cc(Nc2ccc(O)cc2)ccc1N | 14.1
34 | COc1ccc2c(Cl)c(C(N)=O)sc2c1 | 1.91
35 | COc1ccc(S(=O)(=O)NNC(=O)Nc2ccc(C)cc2C)c(OC)c1 | -1.37
36 | O=C(Nc1ccc(S(=O)(=O)N2CCCCCC2)cc1)c1ccco1 | -72.5
37 | O=C(O)CCN(CC(=O)c1ccc(Cl)cc1)S(=O)(=O)c1ccc([N+](=O)[O-])cc1 | -13.7
38 | Cn1c(=O)c2c(nc(SCC(=O)NCC3CCCO3)n2Cc2ccc(F)cc2)n(C)c1=O (centres unmarked) | -41.6
39 | COc1ccccc1NC(=O)/C(=C/c1ccncc1)NC(=O)c1ccccc1 | -10.6
40 | Cn1c(SCCOc2ccccc2Cl)nnc1-c1cccs1 | -35
41 | Cc1ccccc1N1CCN(C2CCCN(C(=O)CN3CCCC3=O)C2)CC1 (centres unmarked) | 5.78
42 | CC(C)N1CCN(C(=O)c2ccc(OC3CCN(CCc4ccccc4)CC3)cc2)CC1 | -0.0142
43 | COc1ccc(/C=N/N2CCN(Cc3ccccc3)CC2)cc1 | -2.63
44 | CCOC(=O)c1ccc(NC(=O)NCc2ccccc2)cc1 | -9.51
45 | Cc1cc(NC(=O)CSc2nc3c(sc4ccccc43)c(=O)n2CCCN2CCOCC2)n[nH]1 | 2
46 | COc1ccccc1NC(=O)CCS(=O)(=O)c1ccccc1 | 12.7
47 | Cn1c(SCC(=O)Nc2ccccc2F)nnc1-c1cccs1 | -24.2
48 | Oc1c(C(c2cccs2)N2CCN(c3ccccc3)CC2)sc2ncnn12 (centres unmarked) | -33.6
49 | CCN(CC(=O)NCc1cccs1)C(=O)COc1cccc(C(F)(F)F)c1 | -38.2
50 | Nc1nonc1C(=O)NCCNC(=O)c1ccccc1F | 4.12
51 | COc1cc(C(=O)NCc2ncccc2C)ccc1OC1CCN(C(C)=O)CC1 | 6.34
52 | CCCc1nc(N2CCN(S(=O)(=O)c3ccc(Cl)cc3)CC2)c2c(C)c(C)sc2n1 | -17.1
53 | Cc1nc2ncccn2c1-c1csc(NCc2ccco2)n1 | -51.8
